# Shown are actives, neighbours in structure and some others; about 8.2% of the full set was active somewhere.
# ELG1 DNA repair: qHTS screen for small molecules that inhibit ELG1-dependent DNA repair in human embryonic kidney (HEK293T) cells expressing luciferase-tagged ELG1; HEK293T ELG1-luciferase reporter, luminescence, 16 h; DNA damage induced by 5-fluorouridine; Potency, µM (doses to about 46.1 µM), for inactives: at the top dose activity change, negative = inhibition, most hits filed as inhibitors; actives 2.3% (n = 330,000); further: on the % scale 0 is the no-effect control and ±100 the full control effect; nearly all actives have a fitted effect of over 55% in size
#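 Cells (2,000 per well) received 5-fluorouridine plus test compound or DMSO and were incubated 16 hr at 37 °C, 5% CO2. Luciferase activity was read by luminescence 30 min after ONE-Glo addition; signal suppression marked inhibition of damage-induced ELG1 function.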
# MCF10A rereplic: A quantitative high throughput screen for small molecules that induce DNA re-replication in MCF 10a normal breast cells | actives 2.9% (n = 350,000) | Potency, µM (series often up to 46.1 µM), for inactives: at the top dose activity, positive = re-replication, hits mostly activators | MCF 10A DNA re-replication, Hoechst nuclear intensity, 48 h | AID 624296, 2012; further: % of control where 0% means no effect; nearly all actives have a fitted effect of over 50% in size
# SW480 rereplic: A quantitative high throughput screen for small molecules that induce DNA re-replication in SW480 colon adenocarcinoma cells; SW480 DNA re-replication, Hoechst DNA content imaging, 48 h; Potency, µM (titrated, usually from 46.1 µM), inactives show at the highest dose re-replication activation, usual class: activators; actives 1.8% (n = 340,000); AID 624297, 2012; further: % of control where 0% means no effect; nearly all actives have a fitted effect of over 55% in size
#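 Hoechst fluorescence of nuclei (405 nm excitation, 500-530 nm emission) measured by plate-scanning imager after 48 hr compound exposure at 37 C; re-replication scored as increased number of nuclei with elevated intensity.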
# KB-V1 cytotox: qHTS assay for MDR1-selective chemotherapeutics: Primary screen using the drug-selected MDR subline cells KB-V1; KB-V1 MDR cells viability, CellTiter-Glo, 72 h; Potency, µM (top dose mostly 46.1 µM), hits mostly cytotoxic; actives 3.4% (n = 400,000); AID 1347076, 2019; further: on the % scale 0 is the no-effect control and ±100 the full control effect; nearly all actives have a fitted effect of over 60% in size
#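 Drug-selected KB-V1 cells, grown in DMEM lacking phenol red with 10% FBS, receive compound titrations; after three days at 37 degrees C, surviving cell ATP is quantified by CellTiter-Glo luminescence and responses normalized and curve-fitted.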
# KB-3-1 cytotox: qHTS assay for MDR1-selective chemotherapeutics: Primary screen using the parental adenocarcinoma cell KB-3-1 | KB-3-1 viability, CellTiter-Glo ATP luminescence, 72 h | Potency, µM (titrated, usually from 46.1 µM), usual class: cytotoxic | actives 1.4% (n = 400,000); further: on the % scale 0 is the no-effect control and ±100 the full control effect; nearly all actives have a fitted effect of over 60% in size
#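 Cytotoxicity measured as CellTiter-Glo luminescence after 72 h at 37 C. Compound titrations were pinned onto drug-naive KB-3-1 parental adenocarcinoma cells grown in DMEM with 10% FBS, and normalized data fitted to concentration-response curves.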
# * = called active by the depositor; i = inactive; ? = inconclusive; . = no result given; ! = not active in a repeat; [ ] = remark or other dose. The call rests on the fitted dose curve; in most records, active means well fitted curve in the direction sought with a large enough effect; inconclusive means small, poorly fitted or top-dose-only effect, or another doubt; inactive means no such curve, though single readings can be large; an effect the other way counts as inactive or inconclusive. Potency means the concentration at half of the fitted maximal effect.
SMILES,ELG1 DNA repair,MCF10A rereplic,SW480 rereplic,KB-V1 cytotox,KB-3-1 cytotox
CC[C@]12C(=O)N(C)C[C@H]([C@@H]3C(=O)N(C)C(=O)[C@@H]31)N2C(=O)c1ccc(C(C)(C)C)cc1,.,10%,-7%,i,i
C/C(=N/NC(=O)c1cccs1)c1ccc(NC(=O)COc2ccc(Cl)cc2Cl)cc1,?,6.5µM*,9.2µM*,i,i
COc1ccc(CC(=O)Nc2c3c(nn2-c2cccc(Cl)c2)CS(=O)(=O)C3)cc1,-17%,23%,-4%,16µM*,i
Cc1ccc(-n2nnnc2SCC(=O)Nc2ccccc2N2CCCCC2)cc1C,9.2µM*,?,2%,?,?
Cc1c(C(=O)N2CCN(c3ccc(F)cc3)CC2)sc2ncnc(N3CCN(c4ccccn4)CC3)c12,6.5µM*,?,-4%,i,i
CCCN1CCCc2cc(CN)ccc21,?,13µM*,?,i,i
Cc1ccc(S(=O)(=O)N2CCCOC2CNC(=O)C(=O)NCc2cccs2)cc1 (centres undefined),2%,5%,?,9.2µM*,i
Cc1cc(C(=O)NCCc2ccc(Cl)cc2)no1,0%,6.5µM*,-25%,i,i
O=c1cc(-c2ccccc2Cl)oc2cccc(O)c12,23%,6%,0%,i,i
COC(=O)CSc1ncnc2scc(-c3ccccc3)c12,-4%,0%,?,i,i
CN(CC(=O)NCC1CCCO1)S(=O)(=O)c1ccc(Br)cc1 (centres undefined),-1%,-2%,-11%,i,i
CN1c2ccccc2C(C)(C)C12CC(c1cccc(S(=O)(=O)N3CCCC3)c1)=NO2 (centres undefined),4%,-55%,-9%,6.5µM*,?
COC(=O)C[C@H]1C[C@H]2c3cc(NC(=O)C4CCOCC4)ccc3O[C@H]2[C@@H](CO)O1,.,.,.,i,i
O=C(NCc1ccco1)c1cccnc1-c1nc2ccccc2s1,-12%,3%,-2%,13µM*,i
COc1ccc(Cl)cc1Cn1c(C)c(C(=O)NCc2ccc(F)cc2)sc1=O,.,.,.,15µM*,?
CSC1=C(C#N)C(c2ccc(Cl)cc2)C2=C(CC(C)(C)CC2=O)N1 (centres undefined),18µM*,?,21%,21µM*,?
CCOc1ccc(C(NC(C)=O)c2cc(Cl)c3cccnc3c2O)cc1 (centres undefined),.,.,.,i,i
C[C@@H]1CN([C@H](C)CO)C(=O)CCCn2nncc2CO[C@@H]1CN(C)C(=O)Nc1ccnc(N2CCOCC2)c1,.,.,.,i,i
Cc1ccc(NC(=O)CCNC(=O)c2ccccc2Cl)cc1S(=O)(=O)N(C)C,-11%,0%,-3%,i,i
Oc1ccc(/C=N/N2CCN(C3c4ccccc4-c4ccccc43)CC2)cc1,0%,?,-13%,i,i
CC(C)Nc1nnc(SCC(=O)c2c(N)n(Cc3ccccc3)c(=O)n(C)c2=O)s1,18µM*,-1%,-4%,i,i
NC(=O)c1cc2ccncc2c2ccccc12,1.3µM*,?,-5%,i,i
Cc1ccccc1S(=O)(=O)N1C[C@H]2CON(C)[C@H]2C[C@H]1c1cccc(Oc2ccccc2)c1,.,?,8.2µM*,i,i
CCN1CCCc2cc(CN(CCN3CCOCC3)C(=O)Nc3ccc(C)c(C)c3)ccc21,?,?,4%,21µM*,i
CCOC(=O)c1c(S(=O)(=O)N2CCN(c3ccc(C(C)=O)cc3)CC2)c(C)n(C)c1C,-4%,7%,-12%,?,i
SMILES,ELG1 DNA repair,MCF10A rereplic,SW480 rereplic,KB-V1 cytotox,KB-3-1 cytotox
CC(=O)Nc1ccc(C(=O)NNS(=O)(=O)c2ccc(C)cc2)cc1,-4%,0%,4.1µM*,i,i
Cc1cc(O)c(C(C)C)cc1N=Cc1ccc(N(C)C)cc1,.,21µM*,?,.,.
COc1ccc(-c2nnc3n2N=C(C)CS3)cc1,12%,1%,-6%,i,i
CCOc1ccccc1-n1c(SCC(=O)Nc2ccc(CC)cc2)nc2n[nH]c(C)c2c1=N,-19%,8.2µM*,-2%,?,18µM*
Cc1nc(NC(=O)c2ccco2)sc1C(=O)O,3%,1%,-9%,4.6µM*,13µM*
c1ccc(-c2nnc3nc(N4CCCCC4)nc(N4CCCCC4)n23)cc1,.,4%,2%,18µM*,?
CCN1CCN(S(=O)(=O)c2ccc(Cl)c(C(=O)NCCc3ccccc3)c2)CC1,?,5%,15µM*,i,i
FC(F)(F)c1nc(N2CCCC2)ncc1-c1nnnn1-c1ccc(Cl)cc1,?,?,8%,15µM*,?
CCOC(=O)[C@]12CCCC=C1N(CCC1=CCCCC1)C(=O)[C@H](CC(=O)NCC1CCCCC1)C2,.,.,.,15µM*,16µM*
CC(C)COc1ccc(C(=O)Nc2sc3c(c2C(=O)O)CC(C)(C)OC3)cc1,-18%,?,-80%,i,8.2µM*
O=C(Nc1ccccc1)C1=C(N2CCOCC2)/C(=C/c2cccnc2)CC1,8%,-6%,9%,i,i
COc1ccc(C(=O)Nc2cnc(NC(=O)c3cccs3)cc2C)cc1,?,7.3µM*,?,i,i
Nc1nc(SCC(=O)Nc2ccc(OCc3ccccc3)cc2)n[nH]1,?,-4%,-6%,i,i
CCCCCCCCCCCCCCCCCCNc1ccn(C2OC(COP(=O)(O)OCC3OC(n4cc(F)c(=O)[nH]c4=O)CC3O)C(O)C2O)c(=O)n1 (centres undefined),.,10µM*,21µM*,i,?
CCC(CC)C(=O)N(C)c1c(C)nc2c(OCc3cccc(OC)c3)cccn12,.,.,.,?,i
CN1C(=O)/C(=C/c2ccc(C(F)(F)F)cc2)Sc2ccc(C(=O)N3CCN(c4ccccn4)CC3)cc21,?,?,2%,i,i
CCCn1c2ccccc2c2cnn(CC(=O)NCc3cc(OC)ccc3OC)c(=O)c21,.,.,.,i,i
O=C(/C=C/c1ccc(Cl)cc1Cl)c1nc2ccccc2[nH]1,6%,0%,?,i,i
